Assay results: PMC5540273 (PLoS ONE, 2017)

What was measured:
Conditions in all cases: concentration: 1 μM, replicates: in singlicate; n = 1
YANK1 = tested on: T1, YANK1
T1 construct: gene STK32A

YANK2 = tested on: T2, YANK2
T2 construct: gene STK32B

YANK3 = tested on: T3, YANK3
T3 construct: gene STK32C

YES = tested on: T4, YES
T4 construct: gene YES1

YSK1 = tested on: T5, YSK1
T5 construct: gene STK25

YSK4 = tested on: T6, YSK4
T6 construct: gene MAP3K19

ZAK = tested on: ZAK
ZAP70 = tested on: ZAP70
p38-alpha = tested on: T7, p38-alpha
T7 construct: gene MAPK14

p38-beta = tested on: T8, p38-beta
T8 construct: gene MAPK11

p38-delta = tested on: p38-delta
p38-gamma = tested on: T9, p38-gamma
T9 construct: gene MAPK12
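Further: KINOMEscan kinase panel screen.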

Compound	%Inh (YANK1)	%Inh (YANK2)	%Inh (YANK3)	%Inh (YES)	%Inh (YSK1)	%Inh (YSK4)	%Inh (ZAK)	%Inh (ZAP70)	%Inh (p38-alpha)	%Inh (p38-beta)	%Inh (p38-delta)	%Inh (p38-gamma)
COc1ccc(-c2coc3ccc(-c4nnc(SCc5cccc(C#N)c5)o4)cc23)cc1	21%	12%	11%	0%	0%	0%	23%	0%	5%	11%	16%	7%
Fc1cccc(CSc2nnc(-c3ccc4c(c3)CCO4)o2)c1	16%	12%	0%	8%	0%	20%	0%	0%	0%	16%	28%	21%
O=C(Nc1ccc2c(c1)OCO2)NC1CCN(c2ccnc(NCc3ccc(F)cc3)n2)CC1 [GSK1379859]	11%	0%	0%	9%	0%	0%	0%	0%	0%	0%	28%	0%
Cc1cccc(-c2nc(Nc3ccc4c(cnn4C)c3)c3ccccc3n2)n1 [GW876731]	0%	0%	32%	0%	0%	42%	0%	14%	10%	7%	0%	16%
CCC(=O)c1c(-c2ccccc2)c2cc(Cl)ccc2c(=O)n1Cc1cc(S(C)(=O)=O)n(CCC(C)(C)O)n1	19%	13%	23%	0%	0%	0%	27%	3%	16%	6%	32%	26%
Cc1nnc(-c2ccc(C)c(-c3ccc(C(=O)O)cc3)c2)o1 [GW608005]	0%	0%	9%	0%	0%	15%	0%	0%	0%	0%	2%	0%
Cl.c1ccc(Cn2cnc3cc(Nc4ncnc5ccccc45)ccc32)cc1 [GW272142]	0%	0%	18%	7%	0%	29%	0%	21%	0%	0%	39%	0%
COc1cc2nccc(Nc3ccc(OCc4ccc(NC(C)=O)cc4)cc3)c2cc1OC.Cl [GW440135]	0%	4%	0%	11%	0%	0%	10%	16%	18%	0%	24%	0%
Nc1nccc2scc(-c3ccc4c(c3)CCN4C(=O)Cc3ccccc3)c12 [GSK2576924]	10%	9%	0%	5%	0%	36%	0%	0%	0%	0%	19%	5%
Cc1nnc(-c2ccc3ncn(-c4ccc(S(C)=O)cc4)c3c2)o1 (stereo not drawn)	0%	0%	4%	7%	0%	21%	12%	0%	0%	13%	1%	0%
CCCC(=O)Nc1n[nH]c2ncc(-c3cccc4ccccc34)cc12 [SB-642057]	0%	6%	42%	9%	8%	57%	54%	0%	14%	4%	26%	39%
COc1cc(Nc2nccc(N3CCC(NC(=O)C(C)c4ccc(Cl)cc4)C3)n2)cc(OC)c1OC (stereo not drawn) [GSK1379757]	0%	0%	0%	5%	6%	29%	0%	0%	10%	0%	43%	1%
